# High-throughput results from PubChem BioAssay.
# AI-2 QS mod: modulates the Vibrio harveyi AI-2 quorum sensing system; AID 2094; Vibrio harveyi JMH597 AI-2 luminescence/OD600 ratio, 9 h; hits give low values; strain lacks LuxN and CqsS sensors; 0 = neutral-control median; activity change, % at 7.5 µM; 300,000 compounds, 0.4% hits; in the data active means activity change below about -75%, passing the limit was not always enough; inconclusive means no clear call, values can overlap the other calls;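 further: luminescence divided by OD600 gain over 9 h not by final OD600 alone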
# PG9 Ab binder: PG9 antibody binding by small molecule; TR-FRET gp120-PG9 antibody binding; inhibition, % at 6.7 µM; 360,000 compounds, 0.43% hits; in the data active means inhibition above about 8.5%
# HSF1 inh: HSF1 inhibition; 300,000 compounds, 0.77% hits; NIH3T3-HGL HSE-luciferase, MG132-induced, luminescence 8 h; hits give low values; activity change, negative = inhibition, % at 7.5 µM (by protocol);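 active means more than half of replicate wells show activity change below -50%, luminescence cut by over half; inconclusive means some wells, but at most half, below -50%; inactive means no replicate well below -50%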;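 further: luciferase reports HSF-1 transcriptional activity via heat shock element; 0% = median of DMSO wells and -100% = zero luminescence signal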
# SMARCA2 activ: activators of SMARCA2 function. MG213 cells, MMTV-luciferase reporter, dexamethasone, overnight. activation, % at 9.1 µM. AID 652017. 370,000 compounds, 1% hits; in the data active means activation above about 7.8%;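 further: 0% = vehicle wells and 100% = reference activator wells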
# FXN GAA850 act: activators of GAA850 frataxin (FXN) promoter; activation, % at 6 µM; 360,000 compounds, 0.56% hits; HEK293 lucGAA850 FXN promoter luciferase reporter, 24 h; percent of 10 µM SAHA response;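 active means activation above the average of all compounds screened plus 3 SD, cutoff fixed separately per campaign, cut at about 7.5% in these data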;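 further: 0% = DMSO wells and 100% = 10 µM SAHA wells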
# HSP90 refold inh: inhibitors of HSP90 luciferase refolding in rabbit reticulocyte lysate | luciferase refolding luminescence, 3 h | inhibition, % at 5.6 µM | 290,000 compounds, 0.91% hits;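 active means inhibition above the screen-wide mean plus 3 SD, computed separately per campaign, cut at about 16% in these data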;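 further: 0% = DMSO wells and 100% = 60 µM geldanamycin wells; inhibitors lower the luminescence because luciferase stays unfolded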
# SMARCA2 act conf: confirmation of SMARCA2 (BRM) function activators | 3,500 compounds, 30% hits | MG213 cells, MMTV-luciferase with dexamethasone, luminescence, overnight; MG213 cells expressing E1A, Rb sequestered; DMSO wells 0%, reference activator 100% | shares compounds with SMARCA2 activ | AID 652260 | activation, % at 9.1 µM;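 active means activation above its plate's cutoff, the mean activation of tested wells plus 3 SD, cut at about 7.9% in these data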
# GAL4-VP16 Luc: GAL4-VP16 reporter activation counter-screen; shares compounds with SMARCA2 activ; HEK293 GAL4-VP16 pG5luc reporter, luciferase luminescence; scaled: DMSO wells 0%, SAHA wells 100%; activation, % at 9.1 µM; 3,500 compounds, 41% hits;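 active means activation above the solvent-only control well mean plus 3 SD, averaged across control plates, cut at about 5.2% in these data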
# The depositor's hits bear a star; ? = inconclusive; · = no result shown. This is a sample that favours compounds with a hit; in the whole collection about 3.4% have one here.
SMILES,AI-2 QS mod,PG9 Ab binder,HSF1 inh,SMARCA2 activ,FXN GAA850 act,HSP90 refold inh,SMARCA2 act conf,GAL4-VP16 Luc
Cc1cc(NC(=O)CN2C(=O)NC(C)(c3ccccc3)C2=O)no1 (configuration not stated),-38,-1,-7,-1,1,8,·,·
COc1ccc(N(CCCN2C(=O)c3cccc4cccc(c34)C2=O)C(=O)c2ccncc2)cc1,35,-1,-1,8.0*,5,1,3,3
Cc1nc2cc(-c3ccc(Cl)cc3)nn2c(NCCN(C)C)c1C,7,-2,18,9.9*,5,0,19*,7.9*
O=C(Nc1ccccc1Cl)c1ccn[nH]1,10,0,6,8.2*,2,-1,3,2
COC(=O)C1=C(C)N(Cc2ccc(F)cc2)C(=S)NC1c1cccc(OC)c1 (configuration not stated),·,0,·,8.6*,·,·,-4,1
Cc1cccc(-c2cc3nc4c(c(N5CCC6(CC5)OCCO6)n3n2)CCCC4)c1,·,-2,·,1,7,1,·,·
CC(CCN1CCC(C(O)(c2ccccc2)c2ccccc2)CC1)Oc1cccc(C(F)(F)F)c1 (configuration not stated),·,·,·,-4,·,·,·,·
NNC(=O)c1ccc(Cn2cc(Br)cn2)o1,28,-1,0,8.1*,3,0,-1,1
O=C(O)c1ccccc1/C=N/NC(=O)C1CCCCC1,15,1,-1,1,2,0,·,·
O=C1NC(=S)S/C1=C\C=C\c1ccc([N+](=O)[O-])o1,·,-5,·,24*,-10,1,-16,3
CCOC1CCCc2oc(-c3ccc(OC)cc3)c(C(=O)NCCCCO)c21 (configuration not stated),·,-1,·,-6,·,·,·,·
COc1cc(OC)c(NC(=O)c2ccccc2F)cc1Cl,24,-3,4,7,6,-2,·,·
Cc1ccc2cc(NC(=O)c3cccc(F)c3)ccc2n1,48,0,43,8.1*,3,5,19*,5
Cc1ccc(-c2nc(NCCN(C)C)c3ccccc3n2)cc1,-3,-2,-5,13*,7,0,15*,2
COc1ccc(-c2cc3nc4n(c(=O)c3s2)CCCCC4)cc1,24,0,18,1,3,-3,·,·
C[C@H](O)[C@@H]1C(=O)N2CCc3c([nH]c4cccc(-c5ccccc5)c34)[C@@H]2C[C@@H]1N(C)C(=O)Nc1ccccc1,·,-2,·,-4,·,·,·,·
O=C(NCC1COCCO1)C1CCN(S(=O)(=O)c2ccc(Br)s2)CC1 (configuration not stated),·,·,·,-3,·,·,·,·
COc1ccc2nc(NN=Cc3cccc(C)n3)cc(C)c2c1,·,-6,·,4,·,·,·,·
Cc1sc(=NC(=O)c2ccco2)n(C)c1-c1ccc(F)cc1,16,0,13,8.8*,2,-1,14*,12*
C/C(NC(=O)c1ccccc1)=C1/C(=O)CC2C1C2(C)C (configuration not stated),10,-1,21,8.0*,4,-5,19*,5
CN(C)c1cccc(C(=O)Nc2cccc(S(=O)(=O)NC3=NCCC3)c2)c1,18,-4,-11,8.3*,3,1,15*,5.3*
COc1ccc(C2=NN(S(C)(=O)=O)C(c3cccs3)C2)cc1 (configuration not stated),11,0,20,10*,4,0,8.1*,6.5*
NNC(=O)C(Cc1ccc(O)cc1)N1Cc2ccccc2C1=O (configuration not stated),13,0,1,-4,-2,3,·,·
NC(=S)Nc1nc2ccccc2s1,23,-1,-3,16*,3,-2,17*,5.5*
O=C(CNc1ccc(Br)cc1)c1ccc(Br)s1,5,1,26,9.3*,2,-3,10*,3
SMILES,AI-2 QS mod,PG9 Ab binder,HSF1 inh,SMARCA2 activ,FXN GAA850 act,HSP90 refold inh,SMARCA2 act conf,GAL4-VP16 Luc
O=c1c(-c2ccc(F)cc2)coc2cc(O)ccc12,24,-4,17,12*,6,1,5,11*
Cc1ccc(OCC(O)CN2CCOCC2)c(C)c1 (configuration not stated),-2,-1,-1,8.3*,0,-1,-2,1
NS(=O)(=O)c1ccc(OCCCN2CCC(C(O)(c3ccccc3)c3ccccc3)CC2)cc1,·,1,·,-1,·,·,·,·
Nc1nc(SCc2ccccn2)c2ncn(C3CCCC3)c2n1,·,0,·,8.2*,6,·,5,4
CC(C)[C@H](NC(=O)c1ccc(Cl)c(Cl)c1)C(=O)N1CCC[C@H]1C(=O)NCCc1ccccc1Cl,·,-3,·,-3,·,·,·,·
CCc1cc2c(nc1CC)CCCN2S(=O)(=O)c1ccc(C(F)(F)F)cc1,·,-1,·,-4,·,·,·,·
CCN(CC)CCn1c(=N)n(CC(O)COc2cccc(C)c2)c2ccccc21 (configuration not stated),16,0,0,8.3*,-6,0,6,1
CCC(C)[C@H](NC(=O)[C@H](CC(C)C)NC(=O)OC(C)(C)C)C(=O)N[C@@H](Cc1ccccc1)C(=O)OC (some centres not stated),·,·,·,-1,·,·,·,·
O=C(c1ccncc1)N1CC[C@H]2[C@H](CCCN2Cc2ccccc2)C1,·,·,·,0,·,·,·,·
COc1ccccc1CNC(=O)Cc1ccccc1,31,-2,3,9.5*,4,-1,3,5
O=C(O)CCCCN1C(=O)C=CC1=O,·,0,·,2,·,·,·,·
CCN1CCN(c2ccc(S(=O)(=O)N3CCCCC3)cc2NC(=O)/C=C/c2ccc([N+](=O)[O-])cc2)CC1,21,1,8,15*,-2,·,23*,0
COc1ccc(-c2ccc3c(n2)CCCN3Cc2ccccc2C(F)(F)F)cc1,·,-1,·,8.2*,·,·,3,5.8*
O=[N+]([O-])c1cc(O)c2ncccc2c1,57,0,-15,21*,·,2,1,2
COc1ccc(Nc2cc(C(=O)NCCCN3CCOCC3)c3ccccc3n2)cc1OC,21,-7,-13,9.8*,-3,7,1,1
CCCCN(CC)CCCNC(=O)c1cc2c(=O)n(CC)c3ccccc3c2s1,1,1,4,14*,-1,-4,3,8.1*
NS(=O)(=O)c1ccc(S(=O)(=O)N2CCCC(c3ccccc3)C2)cc1 (configuration not stated),·,2,·,-6,1,·,·,·
